According to paper PMC4336329 (PLoS ONE, 2015):
Out of some 310,000 compounds screened, about 14,000 (4.5%) showed an effect of 50% or more. The effect is printed as a negative number. The sample as a whole holds a higher share of strong results than the screen did.

What follows are molecules tested against human ether-à-go-go-related gene (hERG) potassium channel (human, UniProt Q12809) (assay: primary screen, population patch clamp on CHO cells stably expressing hERG; higher = less effect of the substance).
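Also: peak tail current of the secondary pulse compared with the same well before compound.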

human ether-à-go-go-related gene (hERG) potassium channel, sequence (Q12809 whole entry, looked up): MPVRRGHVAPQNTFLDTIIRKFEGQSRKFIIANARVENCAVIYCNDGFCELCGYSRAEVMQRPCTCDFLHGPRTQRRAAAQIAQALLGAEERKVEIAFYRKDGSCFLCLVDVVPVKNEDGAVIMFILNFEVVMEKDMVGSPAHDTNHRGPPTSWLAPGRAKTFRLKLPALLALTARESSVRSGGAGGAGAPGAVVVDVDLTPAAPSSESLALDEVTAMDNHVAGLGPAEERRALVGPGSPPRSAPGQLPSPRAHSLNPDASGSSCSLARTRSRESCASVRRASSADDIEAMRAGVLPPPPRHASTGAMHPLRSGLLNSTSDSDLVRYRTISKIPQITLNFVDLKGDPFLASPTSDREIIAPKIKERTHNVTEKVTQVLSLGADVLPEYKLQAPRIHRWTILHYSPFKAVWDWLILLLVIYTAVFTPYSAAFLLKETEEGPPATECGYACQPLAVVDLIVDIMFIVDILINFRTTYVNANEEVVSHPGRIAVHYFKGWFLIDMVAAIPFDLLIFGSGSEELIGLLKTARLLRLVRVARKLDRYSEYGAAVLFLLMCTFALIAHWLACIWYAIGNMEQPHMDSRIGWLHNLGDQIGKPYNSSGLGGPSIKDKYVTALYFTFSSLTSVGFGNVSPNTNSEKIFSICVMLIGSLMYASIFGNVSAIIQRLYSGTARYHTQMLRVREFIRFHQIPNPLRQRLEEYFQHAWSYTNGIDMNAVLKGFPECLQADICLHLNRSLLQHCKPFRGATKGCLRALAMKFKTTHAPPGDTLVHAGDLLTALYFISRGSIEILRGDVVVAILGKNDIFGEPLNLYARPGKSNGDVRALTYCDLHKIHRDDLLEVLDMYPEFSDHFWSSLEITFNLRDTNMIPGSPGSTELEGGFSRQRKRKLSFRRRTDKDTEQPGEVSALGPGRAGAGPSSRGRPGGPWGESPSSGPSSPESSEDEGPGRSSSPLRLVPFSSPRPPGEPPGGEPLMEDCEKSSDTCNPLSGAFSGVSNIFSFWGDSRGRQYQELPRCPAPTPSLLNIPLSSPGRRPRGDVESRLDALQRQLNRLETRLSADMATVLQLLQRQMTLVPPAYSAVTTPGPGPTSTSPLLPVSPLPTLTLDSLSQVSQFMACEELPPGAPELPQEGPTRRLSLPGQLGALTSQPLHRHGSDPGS

Structure (SMILES)	hERG current change (%, negative = inhibition) at 10uM
Cn1ncc(Cl)c1C(=O)N1CCc2ccccc21	-13.9%
COc1ccc(N2CCN(CC(=O)c3c(C)n(C)c4ccc(OC)cc34)CC2)cc1	-4.1%
CN(C)CCCn1c(SCC(=O)N2CC(=O)Nc3ccccc32)nc2ccccc2c1=O	-17.6%
COc1cccc(-c2cc(C(=O)N3CCN(Cc4ccccc4)CC3)no2)c1	-15.7%
Cc1ccc(CSc2nnc(-c3cccc(S(=O)(=O)N4CCOCC4)c3)n2CC(C)C)cc1	-29.5%
CCOC(=O)C(C)Oc1c(Br)cc(C2NC(=O)NC(C)=C2C(C)=O)cc1OCC (stereo not drawn)	3.1%
CCOC(=O)c1c(NC(=O)CCCN2CCOCC2)sc2c1CC(C)(C)OC2	-9.14%
CCc1ccc(CNCc2cccs2)cc1.Cl	-22.9%
Cn1c(=O)cc(SCC(=O)NCCCN2CCN(c3ccc(F)cc3)CC2)c2ccccc21	-69.2%
O=C(O)c1ccc(NS(=O)(=O)c2cc(Cl)sc2Cl)cc1	21.3%
O=C(c1cc(F)ccc1F)C1CCCN(C(=O)CSc2ccccn2)C1 (stereo not drawn)	-31.9%
Fc1ccccc1CSc1ncnc2sc3c(c12)CCCC3	2.75%
CCC(CC)N1CCN(Cc2nc3ccc([N+](=O)[O-])cc3c(=O)n2-c2ccccc2F)CC1	-57%
COc1cccc(=O)c2c(C)n(C)c(C)c12	-24.7%
CCCNC(=O)N1[C@H]2CC[C@@H]1C(C(=O)OC)=C(c1ccc(OC(F)(F)F)cc1)C2	-27.4%
CN(C(=O)c1ccc(Cl)c([N+](=O)[O-])c1)C1(C)CCS(=O)(=O)C1 (stereo not drawn)	-10.9%
O=C(CCC(=O)Nc1ccccc1)NNC(=O)C(c1ccccc1)c1ccccc1	-0.585%
COc1cccc(NC(=O)C2C3C=CC(O3)C2C(=O)O)c1 (stereo not drawn)	10.6%
O=S1(=O)N=C(N2CCN(c3ccc(F)cc3)CC2)c2ccccc21	-8.87%
Cc1cc(Cl)ccc1NC(=O)CSc1nnc(Cc2cccs2)n1Cc1ccco1	-45.3%
COc1ccc(CN2CCN(Cc3ccccc3OC)CC2)cc1.O=C(O)C(=O)O	2.68%
O=C(Nc1cccnc1)c1ccc(C(=O)Nc2cccnc2)cc1	29.7%
Cc1ccc(NS(=O)(=O)c2cccc(C(=O)O)c2)cc1S(=O)(=O)N1CCCCC1	3.3%
Cc1cccn2c(=O)c3cc(C(=O)NCc4cccnc4)c(=N)n(C(C)C)c3nc12	-69.4%
Cc1ccccc1C(=O)N1CCC(C(=O)N2CCN(c3ncccn3)CC2)CC1	7.94%
CCOCCCn1c(SCC(=O)NCc2ccco2)nc2c(sc3ccccc32)c1=O	-27.6%
Cc1cc(SCC(=O)OCC(=O)N(C)C2CCS(=O)(=O)C2)c(C)cc1Br (stereo not drawn)	-73.1%

Structure (SMILES)	hERG current change (%, negative = inhibition) at 10uM
N/C(=N\OC(=O)c1ccccc1Cl)c1ccccc1	-16.2%
CNC(=S)N/N=C(\C)c1ccc2c(c1)OCCO2	9.21%
CCN1/C(=C/C=C/c2oc3ccc(-c4ccccc4)cc3[n+]2CC)Oc2ccc(-c3ccccc3)cc21.CCOS(=O)(=O)[O-]	-2.14%
CC(=O)Nc1ccc(OC(=O)Oc2ccc(NC(C)=O)cc2)cc1	0.315%
CN(c1ccc(C(=O)NC2CCCC2)cc1)S(=O)(=O)c1ccc(Cl)cc1	16.2%
COc1ccc(CNc2nc(SCC(=O)NCc3ccco3)nc3ccccc23)cc1	-68.9%
CCn1c(COc2ccc(Cl)cc2)nnc1SCc1ccc(C#N)cc1	-70.5%
O=C1CN(O)C=C2N=c3ccccc3=C2N1c1ccc([N+](=O)[O-])cc1	-26.6%
Cc1cc(NC(=O)CN(C)S(=O)(=O)c2ccc(-c3ccc(=O)[nH]n3)s2)ccc1Br	7.95%
O=C(Cc1cccs1)NCc1cccc(F)c1	14.4%
CCC(=O)N1CCc2cc(S(=O)(=O)CCC(=O)N3CCN(c4ccc(F)cc4)CC3)ccc21	-2.82%
S=c1[nH]nc(-c2ccc3ccccc3n2)o1	17.2%
CCCNC(=O)N(CCOC)CC1CCCN(C2Cc3ccccc3C2)C1 (stereo not drawn)	-47.8%
Cl.Nc1c2c(nc3ccccc13)CCCC2.O	-42.3%
COc1ccc(-n2nc(C(=O)NCc3ccco3)c3c4ccccc4n(C)c3c2=O)cc1	18.1%
COc1ccc(CN2CCN(c3ccccn3)CC2)c(OC)c1	-75.9%
COc1ccc(NC(=O)CNc2cc(S(=O)(=O)N3CCOCC3)ccc2NCC2CCCO2)cc1 (stereo not drawn)	-18.3%
CCn1c(COc2ccccc2)nnc1SCC(=O)C(C)(C)C	-14.2%
CCn1c(COc2ccc(Cl)cc2)nnc1SCc1nc2ccccc2[nH]1	-17.7%
Cc1ccc(CNC(=O)c2nc3nc(C)cc(C)n3n2)cc1	14.4%
COc1ccc(N(C(=O)c2ccc3c(c2)OCO3)C2C=CS(=O)(=O)C2)c(OC)c1 (stereo not drawn)	-22.3%
O=C(/C=C\c1ccc2c(c1)OCO2)CC1(O)C(=O)Nc2ccccc21 (stereo not drawn)	-0.111%
CCN(CC)CCCNC(=O)c1nn(-c2cccc(OC)c2)c(=O)c2ccccc12	-70.6%
COc1ccc(N2CCN(C(=O)c3ccccc3F)CC2)c([N+](=O)[O-])c1	-51.3%
O=C(c1ccc(F)cc1)N1CCN(C(=O)c2ccc([N+](=O)[O-])cc2)CC1	-63.2%
COC(=O)c1cc(-c2cccc([N+](=O)[O-])c2)c2c(=O)[nH]c(=O)n(C)c2n1	6.48%
CC(=O)c1ccc(Nc2cc(C)nc3ccc(C)cc23)cc1	-74.5%
